According to PubChem BioAssay AID1466 (National Center for Advancing Translational Sciences (NCATS), 2008):
Among all 200,000 compounds or so, about 10 (0.005%) were called active. Roughly 8% stayed inconclusive and do not appear here. Calls come from the whole dose curve; as a rule, active = well fitted inhibition curve with a large enough effect; inconclusive = small, poorly fitted or top-dose-only effect, or effect the other way, or another doubt; inactive = no such curve, though single readings can be large or run the other way. A selection follows.

target: Lysosomal alpha-glucosidase (Homo sapiens) (UniProt P10253); test: qHTS Assay for Inhibitors of Human alpha-Glucosidase as a Potential Chaperone Treatment of Pompe Disease; conditions: purified human GAA, 4-MU-alpha-glucoside fluorescence; series mostly up to 76.9 µM; activity change, negative = inhibition: at the top concentration;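 note: plate controls were uninhibited enzyme wells for no effect and no-enzyme background for full effect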
In short: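 Enzyme (4 nM final) mixed with compound (up to 77 uM), then 4-MU-alpha-D-pyranoside (400 uM final) added; 20 min at room temperature, pH 5.0. Reaction stopped at pH 10, fluorescence read, AC50 derived by Hill fit.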

Activity change, negative = inhibition, inactive:
O=C(/C=C/c1ccccc1[N+](=O)[O-])OC1CCCCC1=O (stereo unspecified) 0.967%
CCOc1ccc(C(CC(=O)O)n2cnnn2)cc1OC (stereo unspecified) 4.13%
Cc1cc(=O)[nH]c(S)c1C#N 1.79% [at 15.4 µM]
Cc1c(Cl)cccc1NC(=S)N(Cc1ccccc1)Cc1cccnc1 1.69%
C=C(C)CNC(=S)Nc1ccc(S(=O)(=O)Nc2cnc3ccccc3n2)cc1 -14.1%
N/C(=N\OC(=O)Cc1ccc([N+](=O)[O-])cc1)c1ccccn1 -2.82%
COc1cccc(OC)c1CN(C)C(=O)c1cnccc1C(F)(F)F -1.85% [at 15.4 µM]
CCS(=O)(=O)C1=NSC2=NC(=O)/C(=C\c3cc(C)n(-c4cccc(OC)c4)c3C)C(=N)N21 -5.46%
CC1CC(=O)Nc2ccccc2N1S(=O)(=O)c1cccs1 (stereo unspecified) -6.42%
Cc1nc(N2CCCCC2)sc1C=O -3.97%
Cc1cc(C)nc(NC(=O)/C=C/c2ccc(Cl)cc2)n1 -23.8%
COc1ccc(N2C(=O)C3C(C2=O)C(C(=O)c2ccccc2)N2CCCC32)cc1 (stereo unspecified) -6.45% [at 15.4 µM]
Cc1ccc(OC(=O)c2c(C)nn(-c3ccccc3)c2C)cc1 3.81%
NS(=O)(=O)c1ccc(NC(=O)COC(=O)CCc2c[nH]c3ccccc23)cc1 3.96%
COc1ccc(CN(Cc2ccc(OC)cc2)C(=O)c2cccs2)cc1 0.0908%
CCC(=O)N(Cc1cc2ccccc2[nH]c1=O)c1ccc(OC)cc1 -0.638%
O=C(Nc1cccnc1)c1cccc(S(=O)(=O)N2CCCC2)c1 5.11%
CCOC(=O)NNc1cc(C(F)(F)F)ccn1 -7.1% [at 15.4 µM]
CN(C)c1ccc(/C=C/C(=O)c2ccc(O)cc2)cc1[N+](=O)[O-] -8.53%
COC(=O)c1noc(C)c1-c1ccnn1C(=O)c1ccc(Cl)cc1 -10.5%
CN(CCC1CCOCC1)Cc1cn[nH]c1-c1ccc(-c2ccccc2)cc1 -10.9%
CCOC(=O)C1CCN(c2ncnc3c2c(-c2ccccc2)cn3-c2ccc(C)cc2)CC1 1.29%
CCOC(=O)c1sc(NC(=O)CSc2nc(O)c(Cc3ccccc3)c(=O)[nH]2)nc1C -4.75%
Cc1cc(=O)oc2c(C(=O)c3ccccc3)c(OCC(N)=O)ccc12 7.98%
Cc1cc(C)cc(OCC(=O)O/N=C(\N)Cc2ccc([N+](=O)[O-])cc2)c1 -14.2%
COC(=O)c1cc(NC(=O)c2ccco2)ccc1N1CCOCC1 5.5%
CCc1ccc(NC(=O)N2CCN(c3ccccc3)CC2)cc1 0.27%
C=CCN(c1ccccc1C(=O)NCC(=O)OCC)S(=O)(=O)c1ccc(C)cc1 -5.41%
CNC(=O)COC(=O)c1cc(-c2ccc(OC)cc2)nc2ccccc12 1.14%
COCCCNC(=S)NCCNc1nc2cc(C)c(C)cc2cc1C#N 11.7%
C/[N+]([O-])=C\c1ccc([N+](=O)[O-])o1 -1.29%
COc1ccc(O)c(C(=O)c2cnc3c(c2)c(-c2ccc(F)cc2)c(C#N)c(=O)n3C)c1 2.1%
CN(C)S(=O)(=O)c1ccc(NC(=O)COC(=O)Cn2[nH]c(=O)c3ccccc3c2=O)cc1 -14.6%
Cc1ccc(CN(Cc2cccnc2)C(=S)Nc2cc(Cl)ccc2C)cc1 -3.74%
Cc1ccccc1NCC(=O)N/N=C\c1ccc([N+](=O)[O-])s1 -9.83%
COc1cccc(NC(=O)C(Sc2nnnn2C)c2ccccc2)c1 (stereo unspecified) -3.14%
Cc1cc(C(=O)N/N=C\C(Br)=C\c2ccccc2)c(C)o1 -12.8%
COc1ccc(NC(=O)CSc2ncnc3[nH]ncc23)cc1 5.07% [at 15.4 µM]
COc1cc(C(F)(F)F)c(C(=O)N(C)c2ccc(Cl)cc2)cn1 -7.91%
O=C(CP(=O)(c1ccccc1)c1ccccc1)N1CCOCC1 8.31%
S=C(Nc1ccc(Br)cc1Cl)NC1CCN(Cc2ccccc2)CC1 1.66%
CC(NC(=S)Nc1ccc(OC(F)F)cc1)c1ccc(F)cc1 (stereo unspecified) -1.9%
CS(=O)(=O)c1ccc2nc(NC(=O)c3ccc(N4CCCC4=O)cc3)sc2c1 -7.6%
CCOCCCNC(=O)C(NC(=O)c1ccccc1O)c1ccccc1 (stereo unspecified) -4.04%
O=C(C1CCN(S(=O)(=O)c2ccc(Br)s2)CC1)N1CCN(C2CCCCC2)CC1 -23.2%
Cc1cc(-c2nc(C)c(-c3nnc(SCC(=O)Nc4ccccc4)n3C)s2)no1 3.88% [at 15.4 µM]
CNc1ccc([N+](=O)[O-])cc1C(=O)O -15.9%
CSCC[C@H](NC(=O)NC1CCCC1)C(=O)O -5.49% [at 15.4 µM]
Cc1ccc(-c2cc(C(=O)NN)n[nH]2)o1 -2.87%
Cc1cccc(C)c1NC(=O)C1CCCN1C(=O)OC(C)(C)C (stereo unspecified) 1.51%
Cc1ccc(/C=N/NC(=O)CSc2ccccn2)o1 0.179% [at 15.4 µM]
CCCCCCCCCCCCC(NC(C)=O)(C(=O)OCC)C(=O)OCC -6.38%
O=C(NCC1CCCO1)c1cc(-c2ccccc2)nc2ccccc12 (stereo unspecified) -10.8% [at 15.4 µM]
FC(F)(F)c1cccc(-c2nc(COc3ccc(Cl)cc3Cl)no2)c1 -4.53%
COc1ccc(N2CCN(C(=O)CNS(=O)(=O)c3ccc(C)c(C)c3)CC2)cc1 -1.52%
C/C(=N\Nc1ncc(Cl)cc1Cl)c1cccs1 4.46%
Cc1onc(C(=O)NN)c1C(=O)N1CCN(C(c2ccccc2)c2ccccc2)CC1 -11.1%
CCOc1ccc2sc(NS(=O)(=O)c3ccc(N)cc3)nc2c1 -7.28%
CCn1c(SCc2ccccc2)nc2c(c1=O)SCC2 0.321%
Nc1ccccc1Sc1cc(Cl)nnc1Cl 3.88%
Cc1cccc(CSc2nc3c(c(=O)n2C)SCC3)c1 -3.07%
